Data taken from the antibiotic and cytotoxicity screens of Wong et al. (2023).
About 1,500 (3.8%) of roughly 39,000 compounds were called active. Shown is part of a subset that was picked to be rich in actives.

The compounds below were run on HSkMC (human skeletal muscle cells) (assay: cytotoxicity call (relative viability < 0.9)). Conditions: 10 µM.

Compound	cytotoxicity call
C[C@H](CO)N1C[C@H](C)[C@H](CN(C)C(=O)Nc2ccc(C(F)(F)F)cc2)Oc2ccc(NS(C)(=O)=O)cc2C1=O	inactive
CC(C)Cc1ccc([C@@H](C)C(=O)Nc2ccc(Cl)cc2)cc1	inactive
COC(=O)c1c(CC[C@@H](CO)NC(=O)N[C@@H](Cc2ccccc2)Cn2cc(-c3ccccn3)nn2)oc(C(=O)N2CCOCC2)c1C(=O)OC	inactive
N#C[C@@H]1N[C@H](CO)[C@H]1c1ccccc1	inactive
COc1ccc2c3c([nH]c2c1)[C@@H](CO)N(CC1CCCCC1)C[C@]13CCN(CC1)C(=O)NC1CCCC1	inactive
Cn1cnc(CCNC(=O)C[C@H]2CC[C@H]3[C@@H](COC[C@H](O)CN3C(=O)Nc3ccc(C(F)(F)F)cc3)O2)c1	inactive
C[C@@H]1CN([C@@H](C)CO)C(=O)c2cc(NC(=O)Nc3ccc(C(F)(F)F)cc3)ccc2O[C@@H](C)CCCCO[C@H]1CN(C)Cc1ccc2c(c1)OCO2	active
C[C@H]1CN([C@@H](C)CO)C(=O)Cc2cc(NS(=O)(=O)c3cccs3)ccc2O[C@@H]1CN(C)S(=O)(=O)c1cccs1	inactive
C[C@@H]1CN([C@H](C)CO)C(=O)Cc2cc(NC(=O)Nc3ccccc3)ccc2O[C@@H]1CN(C)Cc1ccc(Cl)c(Cl)c1	active
COc1cccc(NC(=O)N(C)C[C@H]2Oc3cc(C#Cc4ccncc4)ccc3S(=O)(=O)N([C@H](C)CO)C[C@@H]2C)c1	inactive
C[C@@H]1CCCCO[C@H](CN(C)Cc2ccncc2)[C@@H](C)CN([C@H](C)CO)C(=O)c2cc(NS(C)(=O)=O)ccc2O1	inactive
COc1ccccc1[C@@H](NC(=O)C1CCN(CCOc2ccc(Cl)cc2Cl)CC1)c1ccccn1	inactive
COc1ccc2c3c([nH]c2c1)[C@H](CO)N(C[C@]13CCN(CC1)Cc1ccc(cc1)F)C(=O)Nc1ccc(cc1)F	inactive
Cc1ccc(S[C@]2(C(=O)NCCCN(C)C)CC(=O)N(Cc3ccccc3C(F)(F)F)[C@@H]2c2ccc(CO)cc2I)cc1	inactive
C[C@@H]1CN([C@H](C)CO)C(=O)c2cc(NC(=O)Cc3cn(C)c4ccccc34)ccc2O[C@H]1CN(C)C(=O)Nc1cccc2ccccc12	active
C[C@H](CO)N1C[C@H](C)[C@@H](CN(C)C(=O)Nc2ccc(C(F)(F)F)cc2)Oc2c(NC(=O)NC3CCCCC3)cccc2C1=O	inactive
C[C@@H]1CCCCO[C@H](CN(C)C(=O)NC2CCCCC2)[C@@H](C)CN([C@@H](C)CO)C(=O)c2cc(NC(=O)C3CCCCC3)ccc2O1	inactive
COc1ccc(S(=O)(=O)N2C[C@@H](O)COC[C@@H]3O[C@H](CC(=O)NCCCN4CCOCC4)CC[C@H]32)cc1	inactive
C[C@@H]1CN([C@H](C)CO)C(=O)c2cccc(NS(=O)(=O)c3ccc(F)cc3)c2O[C@@H]1CN(C)S(=O)(=O)c1ccc(F)cc1	inactive
C[C@@H]1CN([C@@H](C)CO)C(=O)c2cc(NS(=O)(=O)c3ccc(Cl)cc3)ccc2O[C@H]1CN(C)Cc1ccc(Oc2ccccc2)cc1	inactive
C[C@H]1CN([C@@H](C)CO)C(=O)Cc2cc(NC(=O)Nc3ccc(F)cc3)ccc2O[C@@H]1CN(C)Cc1ccc(Cl)c(Cl)c1	active
COc1ccc(CN(C)C[C@H]2Oc3c(NC(=O)c4ccc(-c5nccs5)cc4)cccc3C(=O)N([C@@H](C)CO)C[C@@H]2C)cc1	inactive

Compound	cytotoxicity call
C[C@@H]1CN([C@H](C)CO)C(=O)Cc2cc(NC(=O)Cc3cn(C)c4ccccc34)ccc2O[C@@H]1CN(C)Cc1ccc(-c2ccccc2)cc1	inactive
N#Cc1ccc(-c2cccs2)nc1	inactive
C[C@H]1CN([C@@H](C)CO)C(=O)c2c(c3ccccc3n2C)-c2ccccc2CO[C@@H]1CN(C)S(=O)(=O)c1ccc(Cl)cc1	inactive
COc1ccc(NC(=O)N(C)C[C@H]2OCCCC[C@@H](C)Oc3ccc(NC(=O)CCC(F)(F)F)cc3C(=O)N([C@H](C)CO)C[C@H]2C)cc1	inactive
C[C@@H]1CN([C@@H](C)CO)C(=O)Cc2cc(NC(=O)C3CCCCC3)ccc2O[C@@H]1CN(C)Cc1ccc(Cl)c(Cl)c1	active
CN(C)c1ccc(C(=C2C=CC(=[N+](C)C)C=C2)c2ccc(N(C)C)cc2)cc1.[Cl-]	active
C[C@H](CO)N1C[C@H](C)[C@H](CN(C)C(=O)Nc2ccc(F)cc2)OCCCC[C@H](C)Oc2ccc(NS(=O)(=O)c3ccc(Cl)cc3)cc2C1=O	inactive
COc1ccc(-c2oc3c(CC=C(C)C)c(OC4OC(CO)C(O)C(O)C4O)cc(O)c3c(=O)c2OC2OC(C)C(O)C(O)C2O)cc1 (stereo not given)	inactive
Cc1ccc(S(=O)(=O)Nc2ccc3c(c2)C(=O)N([C@@H](C)CO)C[C@H](C)[C@H](CN(C)Cc2ccc(C(F)(F)F)cc2)OCCCC[C@@H](C)O3)cc1	inactive
CC(C)NC(=O)N(C)C[C@H]1Oc2ccc(NS(=O)(=O)c3ccc(F)cc3)cc2CC(=O)N([C@@H](C)CO)C[C@H]1C	inactive
O=C1N(CCS(=O)(=O)c2ccccc2)Cc2ccccc2C[C@@]12COC(c1ccc(OCCCO)cc1)=N2	active
C[C@H](CO)N1C[C@H](C)[C@H](CN(C)Cc2ccc(Cl)c(Cl)c2)Oc2ccc(NC(=O)Nc3ccccc3)cc2CC1=O	active
O=C1CN(S(=O)(=O)Cc2ccccc2)C[C@H]2[C@@H](c3ccc(C#Cc4ccc(F)cc4)cc3)[C@H](CO)N12	inactive
Fc1cccc(-c2csc(COc3ccccc3Cl)n2)c1	inactive
CC[C@H](C)[C@@H]([C@@H](CC(=O)N1CCC[C@H]1[C@H](OC)[C@@H](C)C(=O)N[C@@H](Cc1ccccc1)c1nccs1)OC)N(C)C(=O)[C@@H](NC(=O)[C@H](C(C)C)N(C)C)C(C)C	active
C[n+]1cc2c3c(ccc2c2ccc4cc5c(cc4c21)OCO5)OCO3.[Cl-]	active
COc1cccc(CNC(=O)c2cc3c(c(-c4cccc(-c5cccc(C#N)c5)c4)n2)[C@H](CCO)N([S@@](=O)C(C)(C)C)C3)c1	inactive
C[C@@H]1CCCCO[C@@H](CN(C)C(=O)NC2CCCCC2)[C@H](C)CN([C@@H](C)CO)C(=O)c2cc(NC(=O)Nc3ccccc3)ccc2O1	inactive
O=c1[nH]c2ccc(F)cc2[nH]1	inactive
COC[C@H](NC(=O)c1cnc(C)s1)C(=O)N[C@@H](COC)C(=O)N[C@@H](Cc1ccccc1)C(=O)[C@@]1(C)CO1	active
C[C@@H]1CN([C@@H](C)CO)C(=O)c2cc(NC(=O)Cc3ccccc3)ccc2O[C@@H]1CN(C)Cc1ccc(Oc2ccccc2)cc1	active
C[C@@H]1CCCCO[C@@H](CN(C)Cc2ccc(C(F)(F)F)cc2)[C@H](C)CN([C@@H](C)CO)C(=O)c2cc(NC(=O)Nc3cccc4ccccc34)ccc2O1	inactive

Compound	cytotoxicity call
COc1ccc(NC(=O)Nc2ccc3c(c2)C(=O)N([C@@H](C)CO)C[C@@H](C)[C@H](CN(C)Cc2ccc(C(F)(F)F)cc2)OCCCC[C@H](C)O3)cc1	inactive
C[C@H](CO)N1C[C@H](C)[C@@H](CN(C)C(=O)C2CCCCC2)OCCCC[C@H](C)Oc2ccc(NS(=O)(=O)c3ccc(Cl)cc3)cc2C1=O	inactive
Cc1ccc(S(=O)(=O)Nc2ccc3c(c2)C(=O)N([C@@H](C)CO)C[C@H](C)[C@@H](CN(C)Cc2ccc(-c4ccccc4)cc2)O3)cc1	inactive
C[C@H]1CN([C@@H](C)CO)C(=O)c2cc(C#CC3(O)CCCC3)cnc2O[C@@H]1CN(C)C(=O)Cc1ccncc1	inactive
C[C@@H]1CN([C@H](C)CO)C(=O)c2cc(NC(=O)Nc3ccccc3)ccc2O[C@H]1CN(C)Cc1ccc(C(F)(F)F)cc1	inactive
C[C@@H]1CN([C@H](C)CO)C(=O)c2cc(Br)cnc2O[C@H]1CN(C)Cc1ccc2c(c1)OCO2	inactive
COc1ccc(S(=O)(=O)Nc2ccc3c(c2)C(=O)N([C@H](C)CO)C[C@@H](C)[C@@H](CN(C)Cc2ccc(C(F)(F)F)cc2)OCCCC[C@H](C)O3)cc1	inactive
C[C@H](CO)N1C[C@H](C)[C@H](CN(C)Cc2cccc(C(F)(F)F)c2)OCc2ccccc2-c2ccccc2C1=O	inactive
C[C@@H]1CN([C@H](C)CO)C(=O)CCCn2nncc2CO[C@H]1CN(C)Cc1cccc2c1OCCCO2	inactive
C[C@@H]1CN([C@H](C)CO)C(=O)Cc2cc(NS(=O)(=O)c3cccs3)ccc2O[C@@H]1CN(C)Cc1ccncc1	inactive
C[C@@H]1CN([C@@H](C)CO)C(=O)c2cc(NC(=O)Nc3ccc4c(c3)OCO4)ccc2O[C@@H](C)CCCCO[C@@H]1CN(C)Cc1ccc(C(F)(F)F)cc1	inactive
C[C@@H]1CN([C@@H](C)CO)S(=O)(=O)c2ccc(C#CC3CCCC3)cc2O[C@H]1CN(C)C(=O)Cc1ccncc1	inactive
C[C@@H]1CN([C@@H](C)CO)C(=O)c2cc(NC(=O)Cc3cn(C)c4ccccc34)ccc2O[C@@H]1CN(C)S(C)(=O)=O	inactive
CN(C)CCCNC(=O)C[C@@H]1CC[C@H](NS(=O)(=O)c2ccccc2)[C@@H](CO)O1	inactive
C[C@@H]1CCCCO[C@@H](CN(C)Cc2ccc(C(=O)O)cc2)[C@@H](C)CN([C@@H](C)CO)C(=O)c2cc(NS(=O)(=O)c3cccs3)ccc2O1	inactive
C[C@H](CO)N1C[C@H](C)[C@@H](CN(C)S(=O)(=O)c2cn(C)cn2)Oc2ccc(NC(=O)CCC(F)(F)F)cc2CC1=O	inactive
Cc1noc(C)c1NC(=O)Nc1cccc2c1O[C@H](CN(C)S(C)(=O)=O)[C@@H](C)CN([C@H](C)CO)C2=O	inactive
C[C@@H]1CCCCO[C@H](CN(C)Cc2ccc(Cl)c(Cl)c2)[C@@H](C)CN([C@@H](C)CO)C(=O)c2cc(NC(=O)Nc3ccc4c(c3)OCO4)ccc2O1	inactive
COc1ccc(S(=O)(=O)N(C)C[C@@H]2OCCCC[C@H](C)Oc3ccc(NC(=O)Nc4ccccc4)cc3C(=O)N([C@@H](C)CO)C[C@@H]2C)cc1	inactive
C[C@H](O)C#Cc1ccc2c(c1)O[C@H](CN(C)C(=O)CN(C)C)[C@H](C)CN([C@@H](C)CO)S2(=O)=O	inactive
CCN(CCO)C(=O)C1CN(C(C)=O)C1	inactive
